PubChem BioAssay (EPA / NIEHS)
Several values for one entry are separate records, joined by “and”; a condition that tells them apart may be missing. Equal entries are not always repeated. Where a structure was tested more than once in an assay, its records may differ in their call. Activity calls are given as the source filed them. Rule for the calls: active = hit-call score of the fitted dose curve at least 0.9, where 1 is the maximum; inactive = score below 0.9.

Test: CCTE_Shafer_MEA_dev_per_burst_spike_percent: CCTE's Neural Network Formation Assay for Percent of Spikes in a Burst, Shafer Lab (AID 2284032)
Method: CCTE_Shafer_MEA_dev assay is conducted using Axion Biosystems 48 well microelectrode array (MEA) plates and Maestro recording system. Each well of the MEA plate contains a grid of 16 microelectrodes embedded in the culture surface. Electrically active cells, such as neurons, can be cultured over the electrodes, and electrical activity in these cells can be recorded extracellularly. The spontaneous firing of neurons is captured from each electrode on a microsecond timescale providing both temporally and spatially precise data. […] The CCTE_Shafer_MEA_dev assay uses primary cultures of rat cortical neurons. Recordings are made on days post-plating 5, 7, 9 and 12. As these cultures mature over time, neural networks develop functional activity and form cohesive networks in which electrical activity can be highly coordinated. CCTE_Shafer_MEA_dev_per_burst_spike_percent is 1 of 19 assay components of the CCTE_Shafer_MEA_dev assay. It measures the percentage of spikes (action potential firings) in a single-electrode burst (temporally-clustered group of spikes) as the total number spikes in bursts divided by the total number of spikes during a recording in a microelectrode array (MEA) using Axion Biosystems Maestro 768 channel amplifier with the AxIS adaptive spike detector. The percent of spikes in bursts is averaged across the actively bursting electrodes to report a well-mean value. To collapse across multiple recordings made on days post-plating 5, 7, 9 and 12, the trapezoidal area-under-the-curve of the component is calculated.Data from the assay component CCTE_Shafer_MEA_dev_per_burst_spike_percent was analyzed into 1 assay endpoint. This assay endpoint, CCTE_Shafer_MEA_dev_per_burst_spike_percent, was analyzed in the negative analysis fitting direction relative to DMSO as the negative control and baseline of activity. Using a type of functional reporter, gain or loss-of-signal activity can be used to understand electrical activity.
On the day prior to culture, each well was coated thoroughly with 150 uL of 0.05% polyethyleneimine (PEI, Sigma Cat P3143) in 50 mM HEPES (Sigma Cat H7523) at a pH of 8. The plate was incubated at 37C for one hour. PEI was rinsed out with 500 uL of sterile water three times. Plates were stored at 4C until the day of culture. This culture was plated at a seeding density of 1.5 x 10^5 cells/well on a 48-well MEA plate, prepared as described above. Cells were administered via a 25 uL media/laminin ([…]; Sigma Cat L2020-1MG) drop directly onto the microelectrode array, as adding the cells with the laminin results in better attachment than pre-coating with laminin. After 2 hours, an additional 475 uL of cortical media was added and the cells returned to the incubator. Exposure starts at day 0 of plating and is continued over twelve days of network development until the experiment is terminated. Cells are fed with fresh medium on DIV 5 and 9, following the recordings on those days. The entire volume of media in the well is exchanged and any vehicle or compound treatment is renewed. Complete details are found in OP-NHEERL/ISTD/SBB/TJS/2015-03-r0 (available on request, email shafer.tim@epa.gov). Measurement of the electrical activity is non-invasive, and recordings can be made from the same plate over multiple different days of the culture. In cortical neurons, this allows for the measurement of extracellular action potentials over the period during which networks form in the MEA plate.

Row | Compound | outcome | AC50
1 | ClC1C(Cl)C(Cl)C(Cl)C(Cl)C1Cl (configuration not stated) | inactive | 
2 | CC(C)N(C(=O)COc1nnc(C(F)(F)F)s1)c1ccc(F)cc1 | inactive | 
3 | CC1(C)C(C=C(Cl)Cl)C1C(=O)OC(C#N)c1ccc(F)c(Oc2ccccc2)c1 (configuration not stated) |  | 2.63 µM (active) and 27.9 µM (active) and 19.5 µM (active)
4 | CC1(c2ccc(Oc3ccccc3)cc2)OC(=O)N(Nc2ccccc2)C1=O (configuration not stated) |  | 4.72 µM (active)
5 | CCC(C)(C)C(=O)OC1=C(c2ccc(Cl)cc2Cl)C(=O)OC12CCCCC2 | inactive | 
6 | O=S1OCC2C(CO1)C1(Cl)C(Cl)=C(Cl)C2(Cl)C1(Cl)Cl (configuration not stated) |  | 8.83 µM (active)
7 | Oc1cc(Cl)ccc1Oc1ccc(Cl)cc1Cl |  | 10.2 µM (active)
8 | O=S(=O)(O)C(F)(F)C(F)(F)C(F)(F)C(F)(F)C(F)(F)C(F)(F)C(F)(F)C(F)(F)F | inactive | 77.9 µM (active)
9 | COP(=O)(OC)OC=C(Cl)Cl | inactive | 4.26 µM (active)
10 | CC[C@H](C)[C@H]1O[C@]2(C=C[C@@H]1C)C[C@@H]1C[C@@H](C/C=C(\C)[C@@H](O[C@H]3C[C@H](OC)[C@@H](O[C@H]4C[C@H](OC)[C@@H](O)[C@H](C)O4)[C@H](C)O3)[C@@H](C)/C=C/C=C3\CO[C@@H]4[C@H](O)C(C)=C[C@@H](C(=O)O1)[C@]34O)O2 (tested in a mixture with another compound) |  | 9.62 nM (active) and 1.82 nM (active)
11 | CNC(=O)CSP(=S)(OC)OC |  | 63.8 µM (active) and 27.9 µM (active)
12 | O=C(O)COc1ccc(Cl)cc1Cl | inactive | 
13 | O=C(O)C(F)(F)C(F)(F)C(F)(F)C(F)(F)C(F)(F)C(F)(F)C(F)(F)F | inactive | 
14 | COP(=S)(OC)Oc1ccc([N+](=O)[O-])cc1 | inactive | 
15 | O=[N+]([O-])/N=C1\NCCN1Cc1ccc(Cl)nc1 | inactive | 
